# System: VDR:RXRa (NR concentration 270 nM, RXRa partner concentration 90 nM)
# Test: PBM binding z-score (relative to random genomic background probes); higher = stronger binding; sequences stand for … in GC…GCGATTGACAGCGTAGAATGAAGG
# Protocol: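 Protein-binding microarray (Agilent 4x180K custom design, double-stranded 60-nt probes: 5' GC cap, 34-nt variable region, 24-nt constant primer region; full probe sequence given). Purified or IVT nuclear receptor:RXRα heterodimers (3:1 NR:RXRα, mostly 270:90 nM) or homodimers were incubated for 1 h in PBS with 2% milk and no ligand, then detected with Alexa488 antibodies. Fluorescence from o1-orientation probes (~5 replicates averaged) was converted to z-scores against 500 random hg19 background probes. Variable regions are seed direct-repeat (DR0–DR5) sites, all their single-nucleotide variants and half-site ablations.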
row,Sequence,PBM binding z-score
1,CGTCAAAGTTCAAGATAACGTAACAGAAAGCAGC,3.2
2,GCTTACGGGTCAAAGGTTATAGCTTGAATAGAAT,5.25
3,TCTTATAGATCAACAGGAGGTTAAGAAAGATCGA,1.01
4,CTCGAAAGGTCGGTTGAGGTAAGTATACGGATAA,1.57
5,AGTCAAAGTTCATCTAGTTAACGTAAGATATGCT,4.86
6,CTCGAAAGGTCGTGCTGAGGTGAGTATACCAAAC,3.85
7,CCTAGTTGGTCACGGTCACACACGCTATAGGTAC,1.12
8,CCTAGCAGGCCAAGCTGGGTCACTCAAGGCTTGA,0.17
9,AGAATGAGGTTATGAAGATCAGGGAATTGCGGTC,1.44
10,GCGACTGGGGCAAAGGAGGTTACCATAAGGTTGG,1.26
11,CCGAGAAGGTTATGGGGCATTCAGGCAACGGTGA,0.66
12,GCAGACAGGTGAAACGAAGGTAACTCAGGGTGGC,-0.301
13,TAGCCTAGGTCAGAGCGGGCCAGTATACGCTATA,0.36
14,CCTTACGGGTCACTGACAGGTTAGAGCATTTGGA,3.33
15,TCTGCTAGGTCAACGATGGTCAGCTAGTCTGCTA,1.43
16,CATCCAAGGTCAGCAGGTCAGTGAAAGCGACGTG,4.18
17,CGTCCAAGGTCAAAGATCAGTGAAGAGATGACGG,4.44
18,GGAACGAGGGCACAGTTGATAGCATCTGTCGACG,0.453
19,CAAACTAGGTCACCGCAAGGTCAAAGTCCGCATG,6.39
20,TAGCCTAGGTCAGGGGCCAGTATACCACGCGAAC,0.706

row,Sequence,PBM binding z-score
1,AGAATGAGGTTATACGTTGATCAGGGAAGAAAGT,1.39
2,ACTATTAGTTGAGACGAGGCCAACCGATAGGTTG,0.333
3,CCTCCAAGGTCAGAGAGGTCAGTGAATGCCGAGT,7.22
4,ACAGACAGGTGAGTGAAGGTAACTCTGCTGGACG,-0.344
5,GATACAGGGTCAAGGCCAGAGTTCGCGTATTGAT,5.31
6,CCGACTGGGGCATGAGGTTACCATAAGCCAGCCC,-0.146
7,TCATATAGGTAAAAGGTGATAGTCGGTGTGGTAA,1.13
8,CAAACTAGGTCAAGAAAGGTCAAAGTCGAATGAC,6.44
9,CGTCCAAGATCAAAGGTCAGTGAAGAGATGACGG,3.08
10,TCATATAGGTAATACAGGAGAAAGTCGGCATCTA,0.996
11,ATCTCTAGGTAAAGTCCAGTGAAAGATCGATAGA,-0.12
12,CCACGGAGGACAGAAGGTCAGAGCTGTCCGCTTT,0.979
13,ATGTCTAGGTAAAAGTTCAGTGAATCCCGAGGAT,1.3
14,ATCGAAAGGTCGAAGGTGAGTTTACCCACCCGAA,4.33
15,CTTACTGGGCCATTCAGAGGTCATTGATCATATG,4.23
16,TCTATTAGTTGATTAGCGCAACCGAAACAGCGGA,0.694
17,GGAACGAGGGCAATTTGATAGCAGAGTTTGATGG,0.368
18,CCTCCTGGGCCACGAAAGGTCATTGATTCAGTGA,4.04
19,ATCTCTAGTTAAAGTTCAGTGAAAGATCGATAGA,1.64
20,ACAGACAGGTGAGTGAAGGTAACTCCGCTGGACG,-0.433

# From the supplement of paper PMC6555819
